PubChem BioAssay (Tox21)
Inconclusive results are not listed. Calls of active or inactive are those of the source. Calls follow the shape of the dose curve; as a rule, active = well fitted cell-killing curve with a large enough effect in the repeat runs; inconclusive = weak or mixed curves, or effect the other way; inactive = flat fitted curve, though single readings scatter.

Test: qHTS assay to identify small molecule antagonists of the estrogen related receptor signaling pathway with the pleiotropic PPARgamma coactivator (PGC) cell viability counter screen (AID 1224822;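 also: viability read after 17.5 h compound exposure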)
Settings: ERR/PGC reporter cell line viability counter screen; series mostly up to 46.1 µM
Text: National Center for Advancing Translational Sciences [NCATS]
NIH Chemical Genomics Center [NCGC]
U.S. Environmental Protection Agency [EPA]
National Institutes of Environmental Health Sciences [NIEHS]
National Toxicology Program [NTP]
U.S. Food and Drug Administration [FDA]
Estrogen related receptors (ERRs), the first orphan nuclear receptors discovered, play an important role in the control of cellular energy metabolism. ERRs are required for high-energy production in response to the environmental challenges. The pleiotropic PPARgamma coactivator (PGC) is a major partner of ERR and a key regulator in energy homeostasis. Together they have been implicated in the etiology of metabolic disorders such as Type 2 diabetes and metabolic syndrome. ERR-alpha was also identified as an adverse marker for breast cancer progression; ERR-alpha-positive tumors have a poor prognosis. To screen and to identify environmental compounds that perturb the ERR and PGC/ERR signaling pathways could provide valuable information for potential therapeutic or preventive measures in the treatment of metabolic disease. To differentiate true PGC/ERR antagonists or agonist from cytotoxic substances, the assay is multiplexed with cell viability assay.
Tox21 Assay Protocol Summary:
The PGC/ERR cells were dispensed at 2,000 cells/5 ul/well in 1536-well white plates using a Multidrop dispenser. After the assay plates were incubated at a 37 C/5% CO2 incubator for 6 hours, 23 nL of compounds dissolved in DMSO, positive and negative controls or DMSO only was transferred to the assay plate by a pin tool. The plates were incubated at 37 C for 17.5 hours. 1 ul/well of CellTiter-Fluor reagent was added into the assay plates using a Flying Reagent Dispenser. After 30 min incubation at 37 C/5% CO2, the fluorescence intensity in the plates was measured using a ViewLux plate reader.

SMILES	outcome
NCCS(=O)(=O)O	inactive
C[N+](C)(C)CCO	inactive
CC1(C)NC(=O)N(c2ccc([N+](=O)[O-])c(C(F)(F)F)c2)C1=O	inactive
Cc1ccc(/C(=C\CN2CCCC2)c2ccccn2)cc1	inactive
C[C@]12CC[C@@H]3c4ccc(O)cc4CC[C@H]3[C@@H]1CC[C@@H]2O	inactive
O=C(CCCN1CCC(O)(c2ccc(Cl)cc2)CC1)c1ccc(F)cc1	inactive
C[C@]12C=CC(=O)C=C1CC[C@H]1[C@@H]3C[C@@H](O)[C@](O)(C(=O)CO)[C@@]3(C)C[C@H](O)[C@@]12F	inactive
CC(C)[N+](C)(CCOC(=O)C1c2ccccc2Oc2ccccc21)C(C)C	inactive
CCc1cccc2c3c([nH]c12)C(CC)(CC(=O)O)OCC3 (stereo not drawn)	inactive
CNC[C@H](O)c1ccc(O)c(O)c1	inactive
O=C(O)COCCN1CCN(C(c2ccccc2)c2ccc(Cl)cc2)CC1 (stereo not drawn)	inactive
NC[C@H](O)c1ccc(O)c(O)c1	inactive
CN(Cc1cnc2nc(N)nc(N)c2n1)c1ccc(C(=O)N[C@@H](CCC(=O)O)C(=O)O)cc1	inactive
